Assay results reported in PubChem BioAssay (NCI).
About 79,000 compounds went through this panel and 15% of them were active in at least one assay; those are over-represented in the sample as a whole. Cut-off read from the data, not from the text of the source: active = growth inhibition above about 70%; inactive = the rest.

Assays:
[1] = NCI Yeast Anticancer Drug Screen. Data for the rad50 strain (AID 155);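 note: 0% = growth of vehicle-only cultures of the same strain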; conditions: S. cerevisiae rad50 strain growth inhibition, hits give high values; at 50.0 µM unless noted
Method in brief: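 Growth of the mutant yeast was measured after compound exposure and referenced to vehicle-treated cultures.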

[2] = NCI Yeast Anticancer Drug Screen. Data for the mec2-1 strain (AID 157); conditions: S. cerevisiae mec2-1 strain, hits give high values; at 50.0 µM unless noted
Method in brief: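 Vehicle-treated cultures served as reference for growth inhibition of compound-exposed mec2-1 yeast.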

[3] = NCI Yeast Anticancer Drug Screen. Data for the sgs1 mgt1 strain (AID 161);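 note: 0% = growth of cultures given vehicle only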; conditions: S. cerevisiae sgs1 mgt1 strain, hits give high values; at 50.0 µM unless noted
Method in brief: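 Test agents were incubated with a DNA-repair-mutant yeast strain. Growth was then read and compared against vehicle-treated controls.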

[4] = NCI Yeast Anticancer Drug Screen. Data for the cln2 rad14 strain (AID 165);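 note: 0% = growth equal to vehicle treated cultures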; conditions: S. cerevisiae cln2 rad14 strain, hits give high values; at 50.0 µM unless noted
Method in brief: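 Each compound was tested on cln2 rad14 yeast. Inhibition of growth was calculated against vehicle-exposed controls.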

[5] = NCI Yeast Anticancer Drug Screen. Data for the bub3 strain (AID 167); conditions: S. cerevisiae bub3 mutant strain, hits give high values; at 50.0 µM unless noted
Method in brief: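 Whole-cell yeast assay. The mutant strain was incubated with compounds, and growth inhibition was determined by comparison with vehicle-treated cells.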

[6] = NCI Yeast Anticancer Drug Screen. Data for the mlh1 rad18 strain (AID 175); conditions: S. cerevisiae mlh1 rad18 strain growth inhibition, hits give high values; at 50.0 µM unless noted
Method in brief: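 Vehicle-treated cultures served as the reference for growth inhibition in a yeast strain carrying DNA damage repair alterations exposed to each compound.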

Measured: growth inhibition

Nc1cncnc1N
inactive: [1] 35.7% | [2] 7.25% | [3] 31.9% | [4] 16.2% | [5] -18.6% | [6] 26.5%

S=c1[nH]c2ccccc2c(=S)n1CN1CCCCC1
inactive: [1] -26.6% | [2] -27.4% | [3] -15.3% | [4] -13.1% | [5] 4.6% | [6] -11.9%

O=S(=O)(O)c1cc(O)c(S(=O)(=O)O)cc1O
inactive: [1] -12.2% | [2] 13.9% | [3] 1.7% | [4] -3.6% | [5] 1.4% | [6] -8.6%
